This is part of a sample that, as a whole, favours compounds with a hit. Of some 79,000 tested, about 15% had one in any assay. Cut-off read from the data, not from the text of the source: active = growth inhibition above about 70%; inactive = the rest.
How the values were obtained:
[1] = NCI Yeast Anticancer Drug Screen. Data for the rad50 strain (AID 155);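 note: 0% = growth of vehicle-only cultures of the same strain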; conditions: S. cerevisiae rad50 strain growth inhibition; at 50.0 µM; hits give high values
Method in brief: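 DNA repair mutant yeast, compound exposure, growth read-out; inhibition is taken relative to vehicle.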

[2] = NCI Yeast Anticancer Drug Screen. Data for the mec2-1 strain (AID 157); conditions: S. cerevisiae mec2-1 strain, at 50.0 µM, hits give high values
Method in brief: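 Test agents were screened against the mec2-1 yeast strain, with defined DNA repair or cell cycle alteration. Growth was scored as inhibition against vehicle-only controls.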

[3] = NCI Yeast Anticancer Drug Screen. Data for the sgs1 mgt1 strain (AID 161);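 note: 0% = growth of cultures given vehicle only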; conditions: S. cerevisiae sgs1 mgt1 strain, at 50.0 µM, hits give high values
Method in brief: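 Test agents were incubated with a DNA-repair-mutant yeast strain. Growth was then read and compared against vehicle-treated controls.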

[4] = NCI Yeast Anticancer Drug Screen. Data for the cln2 rad14 strain (AID 165);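 note: 0% = growth equal to vehicle treated cultures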; conditions: S. cerevisiae cln2 rad14 strain, at 50.0 µM, hits give high values
Method in brief: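 Growth of compound-exposed yeast (cln2 rad14 genotype) measured and expressed as inhibition relative to vehicle.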

[5] = NCI Yeast Anticancer Drug Screen. Data for the bub3 strain (AID 167); conditions: S. cerevisiae bub3 mutant strain, at 50.0 µM, hits give high values
Method in brief: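 In this screen, a yeast mutant lacking normal mitotic checkpoint function is challenged with compound. Relative growth versus vehicle gives the inhibition value.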

[6] = NCI Yeast Anticancer Drug Screen. Data for the mlh1 rad18 strain (AID 175); conditions: S. cerevisiae mlh1 rad18 strain growth inhibition; at 50.0 µM; hits give high values
Method in brief: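 In this whole-cell yeast screen, a strain with altered DNA damage repair is challenged with compound, and its growth is measured against matched vehicle-treated controls.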

Measured: growth inhibition

CC(=O)/C(=C\n1c(=S)[nH]c2ccc([N+](=O)[O-])cc21)C(=O)Nc1ccccc1C
inactive: [1] 2.1% | [2] -44.8% | [3] -5.05% | [4] -2.8% | [5] -20.4% | [6] -7.3%

CC(C)(C)c1ccc(Sc2cccc3c2C(=O)c2c(Cl)cccc2C3=O)cc1
inactive: [1] -11.3% | [2] -4.1% | [3] -27.1% | [4] -8.1% | [5] 0.55% | [6] -0.85%

CSc1nc(NCc2ccc(Cl)cc2)c2[nH]c(C)nc2n1
inactive: [1] 7.7% | [2] -13.6% | [3] 18.4% | [4] -3% | [5] 20.1% | [6] 6.45%

O=C1c2c(nc3ccccc3c2-c2ccccc2)CN1Nc1ccccn1
inactive: [1] -2.5% | [2] -4.1% | [3] 6.8% | [4] 12.8% | [5] -5.7% | [6] -33.9%

O=C(N/N=C/c1cc(-c2ccccc2Cl)c(-c2ccccc2Cl)o1)c1ccncc1
inactive: [1] 14.5% | [2] 23.6% | [3] 38.4% | [4] 28% | [5] 26.7% | [6] 28.3%

Cc1ccc2nc(Nc3nc(C)cc(C)n3)[nH]c2c1
inactive: [1] -36.9% | [2] -31.6% | [3] -21.9% | [4] -0.3% | [5] -17.8% | [6] -11.9%

CCOC(=O)C(=N\Nc1ccccc1)/C(C)=N\NC(N)=S
inactive: [1] 13.2% | [2] -7.45% | [3] -11.7% | [4] 8.95% | [5] 4.5% | [6] 1.9%

CCN(C(=O)CCl)c1ccccc1
inactive: [1] 15% | [2] 0.35% | [3] -0.1% | [4] -12.6% | [5] -7.25% | [6] 14.2%

Cc1ccc(N)c(C#N)c1
inactive: [1] -11.8% | [2] 11.7% | [3] -5.7% | [4] 1% | [5] -5% | [6] 4.65%

CCCC(=O)C(CC)C(=O)OCC (stereo not drawn)
inactive: [1] -8.7% | [2] -1.35% | [3] -3% | [4] -9.8% | [5] -0.25% | [6] 11.4%

C=C1CC[C@H]2C(C)=CC[C@H]3C(=C)C(=O)O[C@@H]3[C@@H]12
inactive: [1] -36.4% | [2] -17% | [3] -24.1% | [4] -3.9% | [5] -15.4% | [6] -6%

CC1C2(C)OCC(C#N)(C(=N)O2)C1(C#N)C#N (stereo not drawn)
inactive: [1] 21.2% | [2] 12.2% | [3] -44.5% | [4] -18.3% | [5] -40% | [6] 3.65%

[N-]=[N+]=NC(=O)C1C(c2ccccc2)=C1c1ccccc1
inactive: [1] 45.5% | [2] 6.8% | [3] -0.2% | [4] 23.7% | [5] 27.8% | [6] -10.2%

CC(=O)Nc1ccc(/C=C/c2csnn2)cc1
inactive: [1] -7.8% | [2] 7.7% | [3] 11.9% | [4] 8.7% | [5] -4.45% | [6] -3.2%

N#CC(Cc1ccccc1)C(=O)O (stereo not drawn)
inactive: [1] 2.05% | [2] 0.5% | [3] -5.35% | [4] 2% | [5] 1.4% | [6] 0.8%

CCCCCCCCCCCCCCCCCC(N)=O
inactive: [1] 5.2% | [2] -14.2% | [3] 3.35% | [4] -15.7% | [5] -2.5% | [6] 25.4%

Cc1cc(Cc2ccc(NC(=O)N3CC3)c(C)c2)ccc1NC(=O)N1CC1
inactive: [1] -2.95% | [2] -8.25% | [3] -6.8% | [4] 0.25% | [5] 10.8% | [6] -18.9%

CC1(OC(=O)Nc2ccccc2)CCCCC1
inactive: [1] 5.75% | [2] -0.8% | [3] 0.9% | [4] 3.55% | [5] 3.55% | [6] -9.95%

[O-][n+]1cc(N=Nc2ccc(Cl)cc2)nn1-c1ccc(Cl)cc1
inactive: [1] -11.6% | [2] -33.8% | [3] -8.5% | [4] 9.85% | [5] -1.1% | [6] -14.3%

CCOC(=O)C1=C(C)OC(=O)CC1C (stereo not drawn)
inactive: [1] 33.2% | [2] -15.8% | [3] 3.75% | [4] 9.05% | [5] -23.6% | [6] 14%

CC(C)(C)C(=O)C(Cc1ccccc1)C(=O)C(C)(C)C
inactive: [1] 2.6% | [2] -11.8% | [3] 2.15% | [4] 16.8% | [5] 5.45% | [6] -1.95%

Cc1[nH]nc(C(=O)O)c1[N+](=O)[O-]
inactive: [1] 35.6% | [2] 11.3% | [3] 20.2% | [4] -25.7% | [5] -3.2% | [6] 8.2%

O=c1c2ccccc2n2nnc3ccc(NCCNCCO)c1c32
inactive: [1] -15.1% | [2] 2.8% | [3] -0.7% | [4] 23.3% | [5] -0.45% | [6] -1.3%

Cc1ccc([N+](=O)[O-])cc1NC(=O)C(=O)C1CCC2=C(Sc3ccccc3N2)C1=O (stereo not drawn)
inactive: [1] 0.5% | [2] -16.9% | [3] -9.45% | [4] -17.9% | [5] -0.4% | [6] -5.85%

CCC(C)C(=O)c1c(O)c(C/C=C(\C)CCC=C(C)C)c(O)c2c(C(O)CC)cc(=O)oc12 (stereo not drawn)
inactive: [1] 21.8% | [2] 15.8% | [3] 14.7% | [4] 18.1% | [5] 20.1% | [6] 42.9%

Cc1nnc2cc1CCCCCCCCC2
inactive: [1] 11.8% | [2] 6.25% | [3] 4.8% | [4] 5.2% | [5] -10.8% | [6] 4.9%

COC(=O)[C@@H](N1C(=O)c2ccccc2C1=O)C1(C)CC(Cl)=NO1 (stereo partly drawn)
inactive: [1] -14.4% | [2] 2.75% | [3] -14.7% | [4] -11.8% | [5] 4.45% | [6] 12.1%

O=C1NC(N2CCCCC2)=N/C1=C\c1ccco1
inactive: [1] -11.8% | [2] 0.2% | [3] 8.35% | [4] 13.7% | [5] -5.65% | [6] -33.8%

CCOC(=O)c1[nH]c(CC(=O)O)c(C(=O)O)c1C
inactive: [1] 15.7% | [2] 26.4% | [3] 24.4% | [4] 0.4% | [5] 16.4% | [6] 15.2%

CCOC(=O)/C(=C\c1ccc(N(C)C)cc1)c1nc2ccccc2[nH]1
inactive: [1] 38% | [2] 21.6% | [3] 47.1% | [4] 13.1% | [5] 40.5% | [6] -2.75%

O=C(NCCN1CCCC1)NC1CCCCC1
inactive: [1] -2.25% | [2] 2.35% | [3] 3.85% | [4] -69.5% | [5] 8.2% | [6] 14.8%

COC1OC(OC2OC=C3C(=O)OC4CC(C)C2C34)C(O)C(O)C1O (stereo not drawn)
inactive: [1] -17.1% | [2] -34.2% | [3] -18.7% | [4] -14.3% | [5] -33.4% | [6] -29.1%

CC1CC(c2ccccc2)(c2ccccc2)CN1C (stereo not drawn)
inactive: [1] -16.1% | [2] 9.4% | [3] 6.55% | [4] -45.3% | [5] 15.2% | [6] 8.5%

CCCCCCCCCC(=O)N/N=C/c1cccs1
inactive: [1] 0.95% | [2] 24.2% | [3] 3.9% | [4] -12.7% | [5] 35.8% | [6] 15.3%

Oc1ccccc1-c1nc2ccccc2s1
inactive: [1] -0.25% | [2] -37% | [3] 7.85% | [4] -2.7% | [5] 10.3% | [6] -10.2%

c1ccc(Cc2nnc(Cc3ccccc3)nn2)cc1
inactive: [1] 10.8% | [2] 8.35% | [3] 2.7% | [4] 7.25% | [5] 21.4% | [6] 7%

Cc1nc(N/N=C/c2ccccc2Cl)[nH]c(=O)c1CCO
inactive: [1] -18.9% | [2] -2.8% | [3] -17.4% | [4] 12.2% | [5] -30.2% | [6] 4.15%

COC(=O)C1(C(=O)OC)CC(=O)c2c(OC(=O)c3cccc(OC)c3C#N)ccc(OC(=O)c3cccc(OC)c3C#N)c2C1
inactive: [1] 1.05% | [2] 3.95% | [3] -11.5% | [4] -4.35% | [5] 0.05% | [6] 16.9%
